The record followed here is PubChem BioAssay (Tox21).

Results filed as inconclusive are left out. A number with no mark means an inactive call. Calls follow the shape of the full dose curve.
% is scaled to controls: 0 for no effect and ±100 for the full control effect.

A short description of one assay: p53 small molecule agonists, cell-based qHTS assay with human liver microsomes (AID 1963577).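 Also: p53 response element beta-lactamase reporter cells with liver microsomes plus NADPH.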 Conditions: HCT-116 p53RE-bla with human liver microsomes, ratio, 16 h; series mostly up to 66 µM; activation: at the top concentration. A digest of the protocol:
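Reporter activation was measured by LiveBLAzer fluorescence intensity in p53RE-bla cells, which had been exposed to compounds for 16 h at 37 C alongside 0.5 mg/mL human liver microsomes and 0.5 mg/mL NADPH (final concentrations).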
Consider `[Cl][Sn]([Cl])([Cl])[Cl]`, for which the “activation” value was 0.0797%.

For `O=[N+]([O-])c1ccc(CCl)cc1`, the “activation” value is -0.199%. Consider `O=C(CCCN1CCC(n2c(=O)[nH]c3ccccc32)CC1)c1ccc(F)cc1`, for which the “activation” value was -10.9% [at 30.3 µM].

Turning to `COc1cc(CC#N)cc(OC)c1OC`, the “activation” value was -0.746% [at 30.3 µM]. Same read-out and setting: then `CC(C)NCC(O)c1ccc([N+](=O)[O-])cc1` (stereo not given), with -5.88% [at 30.3 µM]; and `CC(C(O)c1ccccc1)N(C)C/C=C/c1ccccc1` (stereo not given), with -1.98% [at 30.3 µM]; and `CC[C@@H](CO)NC(=O)[C@@H]1C=C2c3cccc4[nH]cc(c34)C[C@H]2N(C)C1`, with -8.73% [at 30.3 µM]. Still for that read-out and setting: under `CC(Cl)(Cl)Cl` stands 3.48%; under `CCOC(=O)CC(=O)CCl`, -0.821%; under `CNC(C)Cc1ccccc1OC` (stereo not given), 20.8% [at 30.3 µM]. On the same count and under the same terms, then `CC(C)NCC(O)c1ccccc1Cl` (stereo not given), with 0.034% [at 30.3 µM]; and `CCN(CC)CCOC(=O)C(C)(c1ccccc1)c1ccccc1`, with 0.85% [at 30.3 µM]. On to `ClCc1cccc(Cl)c1`, for which the “activation” value was -0.243% [at 30.3 µM].

In the case of `CC1=C2C[C@H]3[C@@H](CC=C4C[C@@H](O)CC[C@@]43C)[C@@H]2CC[C@]12O[C@@H]1C[C@H](C)CN[C@H]1[C@H]2C`, the “activation” value was -4.11% [at 30.3 µM]. Still for that read-out and setting: then `CC(C)[C@H](C(=O)OC(C#N)c1cccc(Oc2ccccc2)c1)c1ccc(OC(F)F)cc1` (stereo not given in full), with -4.8%.

A short description of a further assay: p53 small molecule agonists, cell-based qHTS assay with rat liver microsomes (AID 1963578). To be noted: HCT-116 p53RE-bla, beta-lactamase ratio, 16 h; series mostly up to 66 µM; activation: at the top concentration. A digest of the protocol:
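Compound in DMSO added to p53RE-bla cells 5 h post-plating; rat microsomes/NADPH 0.5 mg/mL final; 16 h, 37 C; LiveBLAzer 2 h RT.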
Turning to `CCCCCCCCP(=O)(O)O`, the “activation” value was 5.01%. Same read-out and setting: then `c1ccc2c(c1)CCNC2`, with -0.552%; and `C[C@]12Cc3nonc3C[C@@H]1CC[C@@H]1[C@@H]2CC[C@@]2(C)[C@H]1CC[C@]2(C)O`, with -2.78% [at 30.3 µM]. Take `Nc1cc(Cl)ccc1Cl`: the “activation” value was -1.2%. Still for that read-out and setting: then `Clc1cccc(N2CCNCC2)c1`, with 0.389% [at 30.3 µM]; and `N#Cc1c(Cl)cccc1Cl`, with -0.124%; and `COc1ccc(CN2CCNCC2)c(OC)c1OC`, with 1.3% [at 30.3 µM]. Consider `CC(Cc1ccccc1)N(C)Cc1ccco1` (stereo not given), for which the “activation” value was -1.17% [at 30.3 µM]. Still for that read-out and setting: under `ClCC(Cl)Cl` stands -3.47%; under `CC[C@@H](CO)NC(=O)[C@@H]1C=C2c3cccc4c3c(cn4C)C[C@H]2N(C)C1`, -2.66% [at 30.3 µM]. On to `CC1NCCOC1c1ccccc1` (stereo not given), for which the “activation” value was 0.605% [at 30.3 µM].

With `O=C(Cc1ccccc1)OCCc1ccccc1`, the “activation” value is -0.0249%. Same read-out and setting: under `O=C(Cl)c1ccc(Cl)cc1` stands 0.477%; under `COc1ccc(C(=O)N2CCCC2=O)cc1`, 1.18% [at 30.3 µM]. The same measure, in the same setting: then `ClCCCN1CCN(c2cccc(Cl)c2)CC1`, with 0.378% [at 30.3 µM]; and `C=CCC1([C@H](C)CCC)C(=O)NC(=O)NC1=O`, with -2.08%; and `ClC(Cl)=C(Cl)Cl`, with 0.955%. In the case of `CCN(C(C)=O)c1cccc(-c2ccnc3c(C#N)cnn23)c1`, the “activation” value is 3.6% [at 30.3 µM]. Same read-out and setting: under `CCCN1CCC[C@@H]2Cc3[nH]ncc3C[C@H]21` stands -3.15% [at 30.3 µM].

Take `CC#Cc1cc(C)nc(Nc2ccccc2)n1`: the “activation” value was -6.22%. In the case of `BrCCCCBr`, the “activation” value is -0.374%. The same measure, in the same setting: then `O=c1[nH]oc2c1CCNC2`, with 1.35% [at 30.3 µM]; and `O=C1OC(CCN2CCCCC2)OC1(c1ccccc1)c1ccccc1` (stereo not given), with 2.65% [at 30.3 µM].

On to `N[C@@H](Cc1ccc(Oc2cc(I)c(O)c(I)c2)c(I)c1)C(=O)O`, for which the “activation” value is 2.45% [at 30.3 µM]. On the same count and under the same terms, under `O=S1(=O)OC(c2cc(Br)c(O)c(Br)c2)(c2cc(Br)c(O)c(Br)c2)c2ccccc21` stands 8.04%; under `[Cl][Sn]([Cl])([Cl])[Cl]`, -1.35%; under `O=[N+]([O-])c1ccc(CCl)cc1`, 0.628%. On the same count and under the same terms, under `O=C(CCCN1CCC(n2c(=O)[nH]c3ccccc32)CC1)c1ccc(F)cc1` stands -2.72% [at 30.3 µM]; under `COc1cc(CC#N)cc(OC)c1OC`, 0.0981% [at 30.3 µM].

Consider `CC(C)NCC(O)c1ccc([N+](=O)[O-])cc1` (stereo not given), for which the “activation” value was -0.379% [at 30.3 µM]. Same read-out and setting: under `CC(C(O)c1ccccc1)N(C)C/C=C/c1ccccc1` (stereo not given) stands -0.78% [at 30.3 µM]. With `CC[C@@H](CO)NC(=O)[C@@H]1C=C2c3cccc4[nH]cc(c34)C[C@H]2N(C)C1`, the “activation” value was 0.432% [at 30.3 µM]. Regarding `CC(Cl)(Cl)Cl`, the “activation” value was 0.681%. In the case of `CCOC(=O)CC(=O)CCl`, the “activation” value is -3.56%. Turning to `CNC(C)Cc1ccccc1OC` (stereo not given), the “activation” value was 0.273% [at 30.3 µM]. `CC(C)NCC(O)c1ccccc1Cl` (stereo not given): the “activation” value is 0.282% [at 30.3 µM]. Same read-out and setting: under `CCN(CC)CCOC(=O)C(C)(c1ccccc1)c1ccccc1` stands -0.223% [at 30.3 µM]; under `ClCc1cccc(Cl)c1`, 0.879% [at 30.3 µM]; under `CC1=C2C[C@H]3[C@@H](CC=C4C[C@@H](O)CC[C@@]43C)[C@@H]2CC[C@]12O[C@@H]1C[C@H](C)CN[C@H]1[C@H]2C`, -1.88% [at 30.3 µM]. For the compound `CC(C)[C@H](C(=O)OC(C#N)c1cccc(Oc2ccccc2)c1)c1ccc(OC(F)F)cc1` (stereo not given in full), the “activation” value was 10.8%.
